Data taken from PubChem BioAssay (NCATS).
Inconclusive results are not listed. A call without a number means that no potency is given here. Calls of active or inactive are those of the source. Unless noted, calls come from the whole dose curve; as a rule, active = well fitted curve in the direction sought with a large enough effect; inconclusive = small, poorly fitted or top-dose-only effect, or another doubt; inactive = no such curve, though single readings can be large; an effect the other way counts as inactive or inconclusive.

Tests used:
[1] = target: Calcium and integrin-binding protein 1 (Homo sapiens) (UniProt Q99828); assay: Primary qHTS for Identification of Calcium Integrin Binding Protein 1 (CIB1) Competitor (AID 1508620); settings: CIB1-GST / FITC-alphaIIb peptide fluorescence polarization; series mostly up to 114 µM;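 note: GST tagged CIB1 binding a fluorescein labelled alphaIIb integrin peptide tracer; top concentration of the series differs between compounds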
Summary of the method: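 CIB1-GST (1 uM final) and compound incubated 15 min at room temperature before adding FITC-alphaIIb peptide tracer (100 nM final). Competition for binding read by fluorescence polarization (ex 480, em 540) after another 15 min at room temperature.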

[2] = target: Cytochrome P450 2D6 (Homo sapiens) (UniProt P10635); assay: Cytochrome P450 family 2 subfamily D member 6 (CYP2D6) small molecule antagonists: luciferase biochemical (cell-free) qHTS assay (AID 1645840; active = well fitted curve in the direction sought with a large enough effect in the repeat runs; an effect the other way counts as inactive or inconclusive; note: nearly all actives have a fitted effect of over 55% in size; note: potency is the fitted concentration of half-maximal effect); settings: P450-Glo CYP2D6 enzyme, luciferin luminescence, 1 h; series mostly up to 57.4 µM
Summary of the method: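 P450-Glo CYP2D6 system: proluciferin substrate converted by enzyme to luciferin, read by luminescence proportional to activity. Enzyme-substrate mix with compound 10 min at room temperature, then NADPH regeneration 1 h before detection reagent.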

Sequence of Cytochrome P450 2D6 (Homo sapiens) (P10635 whole entry, looked up): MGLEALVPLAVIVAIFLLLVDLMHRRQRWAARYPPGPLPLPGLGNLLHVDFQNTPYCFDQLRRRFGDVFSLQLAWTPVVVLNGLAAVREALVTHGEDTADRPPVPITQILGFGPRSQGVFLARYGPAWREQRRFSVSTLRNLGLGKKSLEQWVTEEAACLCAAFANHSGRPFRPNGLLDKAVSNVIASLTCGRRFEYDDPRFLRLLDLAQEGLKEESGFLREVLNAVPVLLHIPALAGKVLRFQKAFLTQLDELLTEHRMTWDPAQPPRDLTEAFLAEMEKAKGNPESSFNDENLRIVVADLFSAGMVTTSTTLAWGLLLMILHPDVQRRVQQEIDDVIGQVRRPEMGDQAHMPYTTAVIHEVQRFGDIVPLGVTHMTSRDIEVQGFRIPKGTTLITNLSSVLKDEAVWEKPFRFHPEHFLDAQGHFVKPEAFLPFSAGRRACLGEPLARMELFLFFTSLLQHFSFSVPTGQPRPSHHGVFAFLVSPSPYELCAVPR
Sequence of Calcium and integrin-binding protein 1 (Homo sapiens) (Q99828 whole entry, looked up): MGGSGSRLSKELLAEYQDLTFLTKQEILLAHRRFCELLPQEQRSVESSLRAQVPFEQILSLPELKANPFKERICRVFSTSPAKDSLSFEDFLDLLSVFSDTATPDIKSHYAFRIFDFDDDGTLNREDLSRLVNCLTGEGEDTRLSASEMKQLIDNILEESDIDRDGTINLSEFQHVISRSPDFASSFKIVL

**Q.** Which Potency [1] does the source give for `COC1CCN(c2cccc(-c3cc(NC(C)=O)nc(-n4nc(C)cc4C)n3)n2)CC1` here?
**A.** inactive

**Q.** And the Potency [2]?
**A.** 6.01 µM (active)

**Q.** Which results are given for `COc1cc(C(=O)NC(=S)Nc2cccc(NC(=O)c3ccccc3)c2)cc(OC)c1OC`?
**A.** Potency [1]: inactive; Potency [2]: inactive

**Q.** For `Cc1cc(N2CCN(C(=O)Oc3ccc(-c4ccccc4)cn3)CC2)c2ccccc2n1`, which Potency [1] is on record?
**A.** inactive

**Q.** And the Potency [2]?
**A.** 15.1 µM (active)

**Q.** With `Cc1cc(N2CCOCC2)ccc1Nc1nc(NC2CCCCC2)c2[nH]cnc2n1` as the molecule, how does the Potency [1] read?
**A.** inactive

**Q.** What about the Potency [2] of the same molecule?
**A.** inactive

**Q.** `O=C(Nc1cc(C(F)(F)F)ccc1N1CCCCC1)c1ccncc1` was tested. Which Potency [1] did it give?
**A.** inactive

**Q.** What about the Potency [2] of the same molecule?
**A.** 8.49 µM (active)

**Q.** Which Potency [1] does the source give for `CC(C)(C)c1ccc(-c2nc3c(N4CCN(Cc5ccc6nccnc6c5)CC4)cccc3[nH]2)cc1` here?
**A.** inactive

**Q.** And the Potency [2]?
**A.** inactive

**Q.** What does the source list for `CCC[C@@]1(CCc2ccccc2)CC(O)=C([C@H](CC)c2cccc(NS(=O)(=O)c3ccc(C(F)(F)F)cn3)c2)C(=O)O1`?
**A.** Potency [1]: inactive; Potency [2]: 6.01 µM (active)

**Q.** `O=C(Nc1ccc(C(O)(C(F)(F)F)C(F)(F)F)cc1)c1ccc(C(F)(F)F)cc1` was tested. Which Potency [1] did it give?
**A.** inactive

**Q.** What about the Potency [2] of the same molecule?
**A.** 19 µM (active)

**Q.** With `COc1c(C)cnc(Cn2cc(C#CCC(C)(C)O)c3c(Cl)nc(N)nc32)c1C` as the molecule, how does the Potency [1] read?
**A.** inactive

**Q.** What about the Potency [2] of the same molecule?
**A.** inactive

**Q.** Which results are given for `C[C@H](Oc1cc(-n2cnc3ccc(CN4CCN(C)CC4)cc32)sc1C(N)=O)c1ccccc1C(F)(F)F`?
**A.** Potency [1]: inactive; Potency [2]: 21.3 µM (active)

**Q.** How did the Potency [1] turn out when `CC#CCn1c(N2CCCC(N)C2)nc2c1c(=O)n(Cc1nc(C)c3ccccc3n1)c(=O)n2C` (stereo not given) was run?
**A.** inactive

**Q.** And the Potency [2]?
**A.** inactive

**Q.** What does the source list for `Cn1cc(-c2ccc(S(=O)(=O)n3ccc(/C=C/C(=O)Nc4ccccc4N)c3)cc2)cn1`?
**A.** Potency [1]: inactive; Potency [2]: 2.68 µM (active)

**Q.** With `COc1ccc(S(=O)(=O)N2CCC[C@H]2C(=O)Nc2cc(C)cc(C)c2)cc1` as the molecule, how does the Potency [1] read?
**A.** inactive

**Q.** What about the Potency [2] of the same molecule?
**A.** inactive

**Q.** How did the Potency [1] turn out when `O=C(NCCCc1ccccc1)C1CCC(CNS(=O)(=O)c2cccc3nsnc23)CC1` (stereo not given) was run?
**A.** inactive

**Q.** What about the Potency [2] of the same molecule?
**A.** 10.7 µM (active)

**Q.** What does the source list for `CC(C)C[C@@H](C(=O)N[C@@H](Cc1ccc(OCc2ccccc2)cc1)C(=O)NC(C)(C)C)N(C)Cc1ccc(C(C)(C)C)cc1`?
**A.** Potency [1]: inactive; Potency [2]: inactive

**Q.** With `O=C(Nc1ccccc1Cl)c1cnc2ccc(C3CCNCC3)cn12` as the molecule, how does the Potency [1] read?
**A.** inactive

**Q.** And the Potency [2]?
**A.** inactive

**Q.** How did the Potency [1] turn out when `Nc1nc(OCc2cc(Br)cs2)c2[nH]cnc2n1` was run?
**A.** inactive

**Q.** What about the Potency [2] of the same molecule?
**A.** 6.74 µM (active)

**Q.** `CCN1CCN(Cc2ccc(C(=O)Nc3ccc(C)c(Oc4ccc5c(c4)CC(=O)N5)c3)cc2C(F)(F)F)CC1` was tested. Which Potency [1] did it give?
**A.** inactive

**Q.** And the Potency [2]?
**A.** 16.9 µM (active)

**Q.** `Cc1nc(Nc2ccc(F)cc2)nc(N2CCc3ccccc3C2C)c1C` (stereo not given) was tested. Which Potency [1] did it give?
**A.** inactive

**Q.** And the Potency [2]?
**A.** 7.56 µM (active)

**Q.** Which Potency [1] does the source give for `Nc1nc(O)c(C2=C3C(=Nc4ccccc43)C(=O)NCC2)[nH]1` here?
**A.** inactive

**Q.** And the Potency [2]?
**A.** inactive
